Screens (PubChem)
PAFAH1B2 inh = inhibitors of human PAFAH1B2; recombinant PAFAH1B2, FP-rhodamine activity probe, fluorescence polarization; inhibition, % at 3.39 µM; 1.2% of 340,000 active; AID 492953;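 active = inhibition above the mean of all tested compounds plus 3 SD, cut at about 24% in these data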;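 also: 0% = enzyme with DMSO and 100% = wells lacking PAFAH1B2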
Target sequence (P68402 whole entry, looked up): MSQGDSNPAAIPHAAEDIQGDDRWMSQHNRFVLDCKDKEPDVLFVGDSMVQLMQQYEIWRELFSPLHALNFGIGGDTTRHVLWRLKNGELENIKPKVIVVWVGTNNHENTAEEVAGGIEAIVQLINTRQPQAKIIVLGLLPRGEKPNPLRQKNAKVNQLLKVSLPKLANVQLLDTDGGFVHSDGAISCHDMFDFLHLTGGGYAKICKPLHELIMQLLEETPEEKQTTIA
pPAFAH inh = inhibitors of human plasma PAF acetylhydrolase (pPAFAH) | 1.5% of 330,000 active | Q13093 | inhibition, % at 3.39 µM | AID 463082 | recombinant pPAFAH, FP-rhodamine probe fluorescence polarization;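 active = inhibition above the mean inhibition across the screen plus 3 SD, cut at about 25% in these data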;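 also: inhibitors block binding of the rhodamine activity-based probe so polarization drops; 0% = enzyme with DMSO and 100% = wells lacking pPAFAH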
PP5 inh = inhibitors of human protein phosphatase 5 (PP5); P53041; purified PP5c, OMFP substrate fluorescence; inhibition, % at 6.7 µM; 0.18% of 320,000 active;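 active = inhibition above the campaign's mean inhibition across all tested compounds plus 3 SD, cut at about 9.5% in these data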;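 also: 0% = DMSO only and 100% = 100 µM cantharidin control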
PP1 inh = PP1-alpha (human) inhibition in PP5 counter-screen; P62136; purified PP1alpha, OMFP fluorescence; inhibition, % at 6.7 µM; 0.9% of 320,000 active; AID 2235;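 active = inhibition above the mean inhibition of all tested compounds plus 3 SD, computed separately for each screening campaign, cut at about 15% in these data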
PAFAH1B3 inh = blocks human PAF acetylhydrolase 1B catalytic subunit 3; recombinant PAFAH1B3, FP-rhodamine probe, fluorescence polarization; inhibition, % at 3.39 µM; 0.28% of 340,000 active;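 active = inhibition above the screen-wide average of all tested compounds plus 3 SD, cut at about 25% in these data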;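 also: 0% = enzyme with DMSO only and 100% = wells lacking PAFAH1B3 protein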
Target sequence (Q15102 whole entry, looked up): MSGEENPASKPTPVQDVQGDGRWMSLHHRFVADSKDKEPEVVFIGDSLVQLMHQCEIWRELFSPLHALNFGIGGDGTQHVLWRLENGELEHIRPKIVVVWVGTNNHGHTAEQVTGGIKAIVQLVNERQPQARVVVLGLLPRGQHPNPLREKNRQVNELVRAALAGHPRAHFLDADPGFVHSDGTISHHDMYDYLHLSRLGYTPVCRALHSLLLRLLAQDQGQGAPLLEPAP
PAFAH2 FP inh = inhibitors of human PAFAH2. recombinant PAFAH2, FP-rhodamine activity probe, fluorescence polarization. Q99487. 0.99% of 340,000 active. inhibition, % at 3.39 µM;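 active = inhibition above the mean over all tested compounds plus 3 SD, cut at about 30% in these data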;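 also: inhibitors block probe labeling of enzyme so polarization drops; 0% = enzyme with DMSO and 100% = wells lacking PAFAH2 protein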
* marks the source's active call; other numbers are inactive results; x = not tested or not shown. Rows were chosen to be rich in hits. Some 3.4% of all compounds tested hit in one or more screens of this group.

SMILES	PAFAH1B2 inh	pPAFAH inh	PP5 inh	PP1 inh	PAFAH1B3 inh	PAFAH2 FP inh
CN(C)S(=O)(=O)c1cccc(NC(=S)NNC(=O)c2cc3ccccc3cc2O)c1	8.4	28.2*	7.1	9.8	6.8	15.0
COc1ccc(NS(=O)(=O)c2cccc(C(=O)NNC(=O)c3cc(S(N)(=O)=O)ccc3OC)c2)cc1	-1.3	24.8*	0.0	-1.2	-2.9	0.3
O=C(NCc1cccnc1)/C(=C/c1ccc(-c2cccc(C(F)(F)F)c2)o1)NC(=O)c1ccccc1	5.1	29.8*	7.0	7.1	5.1	-7.1
O=C(Cc1ccc(Cl)cc1)NC1CCCCCC1	6.2	5.7	1.7	-0.9	0.6	0.2
CCOC(=O)N1CCN(Cc2ccc(O)c3ncccc23)CC1	x	0.8	2.2	2.9	x	x
O=[N+]([O-])c1cc(Cl)ccc1N1CCCC1	6.2	0.9	-0.5	1.3	5.7	-2.0
COc1cccc(/C=C2/Sc3ccc(C(=O)NCCN4CCCC4)cc3NC2=O)c1	-0.6	34.3*	5.3	-1.3	2.5	-7.8
O=C(Nc1ccc(N2CCOCC2)cc1)c1ccc(COc2ccccc2)cc1	0.2	2.2	0.7	16.2*	3.7	-0.7
CC(=O)Nc1ccc(-c2ccc3nnc(C)n3n2)cc1	5.4	0.8	-2.2	-1.4	-0.4	-1.1
CCc1ccc(NC(=O)C(=O)NCCOc2ccccc2Cl)cc1	3.6	4.9	0.1	3.6	3.3	-6.7
Cc1cc2c(cc1S(=O)(=O)Nc1ccc(OC(F)(F)F)cc1)OCC(=O)N2	13.5	34.1*	3.7	-2.9	7.8	1.8
CCOc1ccccc1NC(=O)C(CC)Sc1nc2ccsc2c(=O)n1CCC(=O)O (configuration not stated)	-3.0	-3.5	2.2	3.8	2.0	2.0
COc1cc(/C=C/C(=O)OCC(=O)NC(=O)NCc2ccco2)ccc1OC(F)F	2.2	6.0	x	x	8.4	3.1
O=S(=O)(NCc1ccc(F)cc1)c1ccccc1Br	25.3*	0.5	1.2	-0.6	4.0	0.6
O=S(=O)(NC(=NCCc1ccc(Cl)cc1)c1ccccc1Cl)c1cccs1	47.5*	3.1	1.4	0.2	-1.1	15.1
COCCN(C(=O)c1cc(CN2C(=O)c3ccccc3C2=O)ccc1OC)c1c(N)n(CC(C)C)c(=O)[nH]c1=O	1.9	x	x	x	2.8	0.0
CC(=O)c1coc2c1cc(O)c1ccccc12	-1.8	1.5	0.3	-5.2	1.9	-0.8
O=C(CC(=O)Nc1ccccc1[N+](=O)[O-])Nc1ccccc1[N+](=O)[O-]	0.6	-2.8	1.4	1.6	1.4	0.8
CC(C)(C)C(=O)Nc1cccc(S(=O)(=O)NC2=NCCC2)c1	5.5	1.4	4.2	-1.9	2.0	-2.4
CC1CCC(C(C)C)C(OC(=O)CSc2nnc(N)s2)C1 (configuration not stated)	27.1*	-1.6	1.8	2.8	2.4	6.5
O=C(CCCN1C(=O)NC2(CCCC2)C1=O)Nc1ccc(F)cc1	1.6	-0.1	0.4	-1.0	-0.2	-4.9
COc1ccc(-c2nc(SCc3ccccc3)n(S(C)(=O)=O)n2)cc1	-0.8	2.2	11.4*	1.5	6.5	9.5
COc1ccc(N=CC2=C(Nc3ccc(OC)cc3)c3c(C)nn(-c4ccccn4)c3CC2)cc1	x	54.1*	-3.9	9.9	x	x
O=C(CN1C(=O)S/C(=C\c2ccccn2)C1=O)Nc1ccccc1	-5.4	x	x	x	-1.8	4.5
CC(NC(=O)CCC(=O)c1ccc(F)cc1)C1CC2CCC1C2 (configuration not stated)	5.6	3.4	0.7	-4.5	6.1	16.2
COc1cc(-c2nnc(COC(=O)c3ccc(C)o3)o2)cc(OC)c1OC	2.9	4.2	-0.4	-0.2	19.0	6.8
O=C(O)/C(=C\c1ccc(F)cc1)c1ccc(-c2ccccc2)cc1	1.9	0.4	0.7	3.9	6.8	-2.5
CCCN1C(=O)C(NC(C)=O)c2ccccc21 (configuration not stated)	2.1	3.6	-1.2	-0.6	3.0	0.6
CCN(CC)C(=O)Cn1cnc2sc(C(=O)Nc3cc(OC)c(OC)c(OC)c3)c(C)c2c1=O	2.7	-0.4	6.1	15.2*	1.6	0.9
c1ccc(-c2cc(N3CCOCC3)nc(-c3ccccc3)n2)cc1	-6.8	2.2	1.6	-11.4	2.6	-2.0
